ChEMBL document CHEMBL1961873, “Compounds: GSK PKIS; Assays: Nanosyn kinase panel” (2012)

Tests used:
[1] = target: T1, Inhibitor of nuclear factor kappa-B kinase subunit epsilon (Homo sapiens) (UniProt Q14164); conditions: at 1 µM;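 note: reported values are averaged percent inhibition figures against human IKKε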
T1 sequence (whole entry): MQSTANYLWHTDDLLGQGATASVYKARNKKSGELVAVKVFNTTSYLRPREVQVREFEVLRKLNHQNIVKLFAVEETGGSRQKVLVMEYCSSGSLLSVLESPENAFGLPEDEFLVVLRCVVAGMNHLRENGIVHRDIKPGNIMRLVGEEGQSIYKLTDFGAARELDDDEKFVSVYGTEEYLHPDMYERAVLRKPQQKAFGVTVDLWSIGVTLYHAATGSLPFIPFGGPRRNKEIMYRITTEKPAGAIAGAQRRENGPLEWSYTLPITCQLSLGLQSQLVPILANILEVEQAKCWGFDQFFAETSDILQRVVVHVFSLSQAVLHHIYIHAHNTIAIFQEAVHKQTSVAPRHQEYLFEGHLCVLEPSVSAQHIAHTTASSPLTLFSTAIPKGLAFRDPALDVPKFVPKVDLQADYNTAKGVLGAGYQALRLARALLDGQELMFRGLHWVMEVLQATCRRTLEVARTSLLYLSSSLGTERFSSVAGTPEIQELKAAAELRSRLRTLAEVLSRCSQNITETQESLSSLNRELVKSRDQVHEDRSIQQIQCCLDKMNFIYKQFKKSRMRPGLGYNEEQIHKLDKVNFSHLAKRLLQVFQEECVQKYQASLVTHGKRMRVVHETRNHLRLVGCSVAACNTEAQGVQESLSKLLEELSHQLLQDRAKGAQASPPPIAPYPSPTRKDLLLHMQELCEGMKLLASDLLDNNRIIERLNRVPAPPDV

[2] = target: T2, Serine/threonine-protein kinase Nek1 (Homo sapiens) (UniProt Q96PY6); conditions: at 0.1 µM
T2 sequence (whole entry): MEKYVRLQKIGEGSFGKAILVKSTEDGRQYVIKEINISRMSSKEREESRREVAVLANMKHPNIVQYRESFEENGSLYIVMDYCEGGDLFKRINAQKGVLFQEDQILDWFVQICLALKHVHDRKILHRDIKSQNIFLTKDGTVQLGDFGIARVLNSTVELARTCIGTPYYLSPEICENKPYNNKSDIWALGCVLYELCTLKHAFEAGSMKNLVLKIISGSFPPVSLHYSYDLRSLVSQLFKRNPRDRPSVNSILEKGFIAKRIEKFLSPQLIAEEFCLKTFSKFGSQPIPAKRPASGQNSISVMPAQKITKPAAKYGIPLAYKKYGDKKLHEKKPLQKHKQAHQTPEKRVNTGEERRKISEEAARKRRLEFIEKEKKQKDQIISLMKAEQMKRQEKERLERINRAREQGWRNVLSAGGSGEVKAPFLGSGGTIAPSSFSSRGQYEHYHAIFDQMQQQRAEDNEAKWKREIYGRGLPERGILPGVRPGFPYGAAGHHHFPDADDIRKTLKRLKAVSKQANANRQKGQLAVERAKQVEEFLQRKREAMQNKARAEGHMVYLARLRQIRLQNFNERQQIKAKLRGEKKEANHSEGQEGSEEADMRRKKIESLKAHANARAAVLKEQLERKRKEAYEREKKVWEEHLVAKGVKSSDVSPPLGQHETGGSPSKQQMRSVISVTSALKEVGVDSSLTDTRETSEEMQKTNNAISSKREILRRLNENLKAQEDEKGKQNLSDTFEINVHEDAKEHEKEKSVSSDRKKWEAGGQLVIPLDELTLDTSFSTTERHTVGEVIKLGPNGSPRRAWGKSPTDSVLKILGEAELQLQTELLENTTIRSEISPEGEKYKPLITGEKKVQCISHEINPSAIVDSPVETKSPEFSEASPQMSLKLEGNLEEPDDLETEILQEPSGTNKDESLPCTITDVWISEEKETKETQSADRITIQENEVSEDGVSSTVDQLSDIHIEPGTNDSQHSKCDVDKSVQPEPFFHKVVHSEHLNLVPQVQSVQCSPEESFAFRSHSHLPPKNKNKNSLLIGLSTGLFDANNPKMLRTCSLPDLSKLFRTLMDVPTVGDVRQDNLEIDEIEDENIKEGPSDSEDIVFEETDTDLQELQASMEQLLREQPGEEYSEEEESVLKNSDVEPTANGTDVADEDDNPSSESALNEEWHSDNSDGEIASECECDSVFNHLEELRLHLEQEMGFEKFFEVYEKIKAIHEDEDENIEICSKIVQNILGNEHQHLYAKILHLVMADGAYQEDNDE

[3] = target: T2, Serine/threonine-protein kinase Nek1 (Homo sapiens); conditions: at 1 µM
[4] = target: T3, Serine/threonine-protein kinase Nek2 (Homo sapiens) (UniProt P51955); conditions: at 0.1 µM
T3 sequence (whole entry): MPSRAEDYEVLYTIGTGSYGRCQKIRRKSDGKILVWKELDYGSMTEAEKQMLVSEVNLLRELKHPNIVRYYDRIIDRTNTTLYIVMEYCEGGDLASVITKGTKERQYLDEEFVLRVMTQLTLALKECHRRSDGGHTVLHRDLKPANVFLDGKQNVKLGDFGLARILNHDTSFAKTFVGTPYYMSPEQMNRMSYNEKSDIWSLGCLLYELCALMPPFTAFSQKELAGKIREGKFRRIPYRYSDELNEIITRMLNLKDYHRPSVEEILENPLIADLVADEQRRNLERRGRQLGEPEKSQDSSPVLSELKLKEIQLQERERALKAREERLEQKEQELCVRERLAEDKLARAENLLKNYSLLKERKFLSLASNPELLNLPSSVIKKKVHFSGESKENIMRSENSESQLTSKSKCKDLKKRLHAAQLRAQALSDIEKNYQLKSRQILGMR

[5] = target: T3, Serine/threonine-protein kinase Nek2 (Homo sapiens); conditions: at 1 µM
[6] = target: Serine/threonine-protein kinase Nek6 (Homo sapiens) (UniProt Q9HC98); conditions: at 0.1 µM
Serine/threonine-protein kinase Nek6 (Homo sapiens), sequence (Q9HC98 whole entry): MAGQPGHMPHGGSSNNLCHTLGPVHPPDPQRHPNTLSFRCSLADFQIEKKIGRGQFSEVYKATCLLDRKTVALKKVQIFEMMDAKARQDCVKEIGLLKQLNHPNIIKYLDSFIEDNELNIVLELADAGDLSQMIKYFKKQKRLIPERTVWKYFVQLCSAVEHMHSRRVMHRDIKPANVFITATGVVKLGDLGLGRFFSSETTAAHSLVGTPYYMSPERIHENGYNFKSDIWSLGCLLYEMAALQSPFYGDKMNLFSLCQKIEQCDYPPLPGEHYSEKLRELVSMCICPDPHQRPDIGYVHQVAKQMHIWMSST

[7] = target: Serine/threonine-protein kinase Nek6 (Homo sapiens) (UniProt Q9HC98); conditions: at 1 µM
[8] = target: Serine/threonine-protein kinase Nek7 (Homo sapiens) (UniProt Q8TDX7); conditions: at 0.1 µM
Serine/threonine-protein kinase Nek7 (Homo sapiens), sequence (Q8TDX7 whole entry, looked up): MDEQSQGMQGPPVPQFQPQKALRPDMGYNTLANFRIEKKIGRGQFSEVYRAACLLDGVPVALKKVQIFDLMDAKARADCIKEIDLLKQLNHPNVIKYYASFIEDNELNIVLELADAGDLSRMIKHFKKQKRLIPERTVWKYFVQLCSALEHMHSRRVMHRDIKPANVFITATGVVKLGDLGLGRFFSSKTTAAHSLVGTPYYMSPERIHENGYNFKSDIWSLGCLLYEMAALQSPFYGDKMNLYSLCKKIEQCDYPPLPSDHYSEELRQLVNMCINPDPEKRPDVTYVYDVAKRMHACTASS

[9] = target: Serine/threonine-protein kinase Nek7 (Homo sapiens) (UniProt Q8TDX7); conditions: at 1 µM
[10] = target: T4, Serine/threonine-protein kinase Nek9 (Homo sapiens) (UniProt Q8TD19); conditions: at 0.1 µM
T4 sequence (whole entry): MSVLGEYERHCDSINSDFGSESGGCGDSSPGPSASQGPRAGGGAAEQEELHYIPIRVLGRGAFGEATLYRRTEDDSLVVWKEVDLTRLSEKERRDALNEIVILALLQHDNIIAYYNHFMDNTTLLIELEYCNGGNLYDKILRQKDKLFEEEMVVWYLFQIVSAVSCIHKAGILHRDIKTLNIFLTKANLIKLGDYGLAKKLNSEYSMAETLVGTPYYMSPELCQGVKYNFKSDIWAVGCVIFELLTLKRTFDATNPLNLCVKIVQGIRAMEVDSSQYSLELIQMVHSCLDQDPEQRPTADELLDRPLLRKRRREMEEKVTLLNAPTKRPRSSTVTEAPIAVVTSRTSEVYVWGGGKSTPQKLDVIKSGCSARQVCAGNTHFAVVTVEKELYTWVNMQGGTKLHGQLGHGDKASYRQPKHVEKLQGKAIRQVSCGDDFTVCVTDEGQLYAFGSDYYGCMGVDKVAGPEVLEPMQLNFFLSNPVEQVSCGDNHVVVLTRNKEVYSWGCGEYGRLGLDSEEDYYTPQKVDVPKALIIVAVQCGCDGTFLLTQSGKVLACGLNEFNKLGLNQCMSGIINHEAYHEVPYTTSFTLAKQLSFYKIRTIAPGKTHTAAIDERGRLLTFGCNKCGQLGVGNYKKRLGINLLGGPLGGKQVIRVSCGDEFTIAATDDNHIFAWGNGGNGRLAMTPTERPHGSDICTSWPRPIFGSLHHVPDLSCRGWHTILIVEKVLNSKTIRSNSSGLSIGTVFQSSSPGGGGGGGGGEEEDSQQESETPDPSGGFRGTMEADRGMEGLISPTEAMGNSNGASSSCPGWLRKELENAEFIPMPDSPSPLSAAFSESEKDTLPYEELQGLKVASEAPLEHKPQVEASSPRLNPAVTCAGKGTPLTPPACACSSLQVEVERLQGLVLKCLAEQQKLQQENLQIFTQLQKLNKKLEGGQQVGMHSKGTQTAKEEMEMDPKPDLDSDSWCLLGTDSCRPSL

[11] = target: T4, Serine/threonine-protein kinase Nek9 (Homo sapiens); conditions: at 1 µM
[12] = target: Serine/threonine-protein kinase PLK1 (Homo sapiens) (UniProt P53350); conditions: at 0.1 µM
Serine/threonine-protein kinase PLK1 (Homo sapiens), sequence (P53350 whole entry): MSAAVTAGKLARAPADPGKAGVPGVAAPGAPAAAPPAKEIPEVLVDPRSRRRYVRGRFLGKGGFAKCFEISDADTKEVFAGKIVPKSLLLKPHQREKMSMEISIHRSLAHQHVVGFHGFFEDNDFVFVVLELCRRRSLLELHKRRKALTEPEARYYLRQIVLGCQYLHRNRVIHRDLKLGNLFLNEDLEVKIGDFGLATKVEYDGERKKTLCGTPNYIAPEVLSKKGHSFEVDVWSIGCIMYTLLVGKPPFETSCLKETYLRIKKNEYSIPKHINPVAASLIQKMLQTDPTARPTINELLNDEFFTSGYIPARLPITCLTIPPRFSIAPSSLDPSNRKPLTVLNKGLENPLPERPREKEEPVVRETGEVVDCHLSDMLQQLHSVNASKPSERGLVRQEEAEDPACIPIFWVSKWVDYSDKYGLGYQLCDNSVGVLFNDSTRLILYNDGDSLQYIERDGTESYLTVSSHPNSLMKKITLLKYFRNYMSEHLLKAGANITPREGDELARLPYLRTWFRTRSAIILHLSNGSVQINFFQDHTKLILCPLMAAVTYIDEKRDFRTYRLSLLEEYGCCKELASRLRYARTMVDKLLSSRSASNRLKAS

[13] = target: Serine/threonine-protein kinase PLK1 (Homo sapiens) (UniProt P53350); conditions: at 1 µM
[14] = target: T5, Dual specificity protein kinase TTK (Homo sapiens) (UniProt P33981); conditions: at 0.1 µM
T5 sequence (whole entry): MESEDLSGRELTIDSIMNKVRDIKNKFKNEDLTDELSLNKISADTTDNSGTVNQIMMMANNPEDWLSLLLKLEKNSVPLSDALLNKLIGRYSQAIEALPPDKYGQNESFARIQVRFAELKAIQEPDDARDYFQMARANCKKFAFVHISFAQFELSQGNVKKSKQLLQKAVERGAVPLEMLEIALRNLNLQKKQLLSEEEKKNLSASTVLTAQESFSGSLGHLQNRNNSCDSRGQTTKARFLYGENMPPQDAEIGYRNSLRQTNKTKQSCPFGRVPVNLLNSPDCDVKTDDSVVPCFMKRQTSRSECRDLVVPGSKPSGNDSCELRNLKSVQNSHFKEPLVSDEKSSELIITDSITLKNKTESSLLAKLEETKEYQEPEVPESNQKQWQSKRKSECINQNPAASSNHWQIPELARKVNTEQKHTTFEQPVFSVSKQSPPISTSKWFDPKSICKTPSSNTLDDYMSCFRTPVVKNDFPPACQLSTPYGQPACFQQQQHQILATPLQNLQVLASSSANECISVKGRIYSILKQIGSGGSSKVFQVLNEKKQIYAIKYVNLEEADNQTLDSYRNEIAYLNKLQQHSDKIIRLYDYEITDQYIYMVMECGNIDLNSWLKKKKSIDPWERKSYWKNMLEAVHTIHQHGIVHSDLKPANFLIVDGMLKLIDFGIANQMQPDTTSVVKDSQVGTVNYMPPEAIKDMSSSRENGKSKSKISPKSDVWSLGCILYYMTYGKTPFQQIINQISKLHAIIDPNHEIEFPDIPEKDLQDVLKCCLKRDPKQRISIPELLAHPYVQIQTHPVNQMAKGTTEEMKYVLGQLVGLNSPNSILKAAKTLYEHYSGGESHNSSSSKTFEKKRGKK

[15] = system: T6, Receptor-type tyrosine-protein kinase FLT3 (Homo sapiens), P36888 [D835Y]; conditions: at 1 µM
T6 sequence (whole entry): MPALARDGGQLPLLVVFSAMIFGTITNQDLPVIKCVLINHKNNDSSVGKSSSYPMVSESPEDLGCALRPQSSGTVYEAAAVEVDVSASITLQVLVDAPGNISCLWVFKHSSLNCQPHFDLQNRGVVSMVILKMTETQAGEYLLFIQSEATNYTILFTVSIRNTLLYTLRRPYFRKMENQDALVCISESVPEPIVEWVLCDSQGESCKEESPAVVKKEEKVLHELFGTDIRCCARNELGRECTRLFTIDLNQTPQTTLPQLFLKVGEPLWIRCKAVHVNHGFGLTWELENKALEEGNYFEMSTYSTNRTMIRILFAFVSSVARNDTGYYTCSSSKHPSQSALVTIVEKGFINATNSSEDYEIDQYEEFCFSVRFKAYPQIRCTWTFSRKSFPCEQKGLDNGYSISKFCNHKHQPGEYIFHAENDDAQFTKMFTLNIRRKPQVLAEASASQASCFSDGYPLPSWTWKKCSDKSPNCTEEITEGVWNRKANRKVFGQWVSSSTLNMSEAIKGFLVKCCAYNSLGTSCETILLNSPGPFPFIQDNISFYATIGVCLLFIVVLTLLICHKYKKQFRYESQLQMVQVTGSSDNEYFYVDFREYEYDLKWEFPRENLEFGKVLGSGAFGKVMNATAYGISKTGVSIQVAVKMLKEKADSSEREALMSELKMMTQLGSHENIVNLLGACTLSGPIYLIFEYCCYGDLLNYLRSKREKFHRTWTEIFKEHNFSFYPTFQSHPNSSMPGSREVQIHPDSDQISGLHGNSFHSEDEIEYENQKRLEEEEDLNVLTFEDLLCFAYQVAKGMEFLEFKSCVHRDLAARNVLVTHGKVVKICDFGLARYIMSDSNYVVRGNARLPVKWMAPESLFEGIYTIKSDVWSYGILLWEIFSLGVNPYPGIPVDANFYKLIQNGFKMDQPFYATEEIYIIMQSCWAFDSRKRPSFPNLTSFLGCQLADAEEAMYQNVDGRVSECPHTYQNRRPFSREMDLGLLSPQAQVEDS

[16] = target: Vascular endothelial growth factor receptor 3 (Homo sapiens) (UniProt P35916); conditions: at 0.1 µM
Vascular endothelial growth factor receptor 3 (Homo sapiens), sequence (P35916 whole entry): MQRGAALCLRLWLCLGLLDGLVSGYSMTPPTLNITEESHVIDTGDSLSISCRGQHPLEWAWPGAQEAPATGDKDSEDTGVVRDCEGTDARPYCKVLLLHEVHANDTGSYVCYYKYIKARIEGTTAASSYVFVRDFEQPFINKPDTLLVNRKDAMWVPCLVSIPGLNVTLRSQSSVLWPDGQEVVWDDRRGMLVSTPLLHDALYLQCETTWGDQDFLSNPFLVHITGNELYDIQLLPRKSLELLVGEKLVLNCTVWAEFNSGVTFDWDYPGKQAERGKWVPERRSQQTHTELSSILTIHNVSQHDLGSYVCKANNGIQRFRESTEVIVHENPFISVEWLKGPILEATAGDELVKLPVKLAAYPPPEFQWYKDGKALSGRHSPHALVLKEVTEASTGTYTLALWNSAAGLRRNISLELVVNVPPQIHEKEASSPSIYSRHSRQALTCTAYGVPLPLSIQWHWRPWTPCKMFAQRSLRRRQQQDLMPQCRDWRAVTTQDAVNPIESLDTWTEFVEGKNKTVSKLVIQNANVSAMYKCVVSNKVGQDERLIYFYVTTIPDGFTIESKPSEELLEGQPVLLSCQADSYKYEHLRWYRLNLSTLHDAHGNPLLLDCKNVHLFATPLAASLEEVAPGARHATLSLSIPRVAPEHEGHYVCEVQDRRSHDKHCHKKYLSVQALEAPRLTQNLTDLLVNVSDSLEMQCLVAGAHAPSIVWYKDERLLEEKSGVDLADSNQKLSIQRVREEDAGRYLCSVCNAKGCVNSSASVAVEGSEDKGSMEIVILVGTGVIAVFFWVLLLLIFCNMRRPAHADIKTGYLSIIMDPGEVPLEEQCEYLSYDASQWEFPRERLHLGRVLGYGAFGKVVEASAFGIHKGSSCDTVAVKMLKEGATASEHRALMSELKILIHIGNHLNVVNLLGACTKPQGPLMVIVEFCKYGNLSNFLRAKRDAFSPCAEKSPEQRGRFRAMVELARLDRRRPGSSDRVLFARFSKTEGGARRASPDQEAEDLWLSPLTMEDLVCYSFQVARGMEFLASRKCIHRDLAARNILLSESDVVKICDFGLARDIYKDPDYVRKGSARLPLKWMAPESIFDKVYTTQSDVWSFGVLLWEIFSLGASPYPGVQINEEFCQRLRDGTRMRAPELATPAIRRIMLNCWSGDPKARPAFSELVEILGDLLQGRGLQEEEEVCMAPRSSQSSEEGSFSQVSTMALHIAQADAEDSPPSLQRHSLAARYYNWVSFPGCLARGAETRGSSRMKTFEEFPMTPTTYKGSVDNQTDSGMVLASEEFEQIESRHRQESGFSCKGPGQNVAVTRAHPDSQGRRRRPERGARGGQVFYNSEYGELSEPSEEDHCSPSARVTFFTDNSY

[17] = target: Vascular endothelial growth factor receptor 3 (Homo sapiens) (UniProt P35916); conditions: at 1 µM
[18] = target: Macrophage colony-stimulating factor 1 receptor (Homo sapiens) (UniProt P07333); conditions: at 0.1 µM
Macrophage colony-stimulating factor 1 receptor (Homo sapiens), sequence (P07333 whole entry): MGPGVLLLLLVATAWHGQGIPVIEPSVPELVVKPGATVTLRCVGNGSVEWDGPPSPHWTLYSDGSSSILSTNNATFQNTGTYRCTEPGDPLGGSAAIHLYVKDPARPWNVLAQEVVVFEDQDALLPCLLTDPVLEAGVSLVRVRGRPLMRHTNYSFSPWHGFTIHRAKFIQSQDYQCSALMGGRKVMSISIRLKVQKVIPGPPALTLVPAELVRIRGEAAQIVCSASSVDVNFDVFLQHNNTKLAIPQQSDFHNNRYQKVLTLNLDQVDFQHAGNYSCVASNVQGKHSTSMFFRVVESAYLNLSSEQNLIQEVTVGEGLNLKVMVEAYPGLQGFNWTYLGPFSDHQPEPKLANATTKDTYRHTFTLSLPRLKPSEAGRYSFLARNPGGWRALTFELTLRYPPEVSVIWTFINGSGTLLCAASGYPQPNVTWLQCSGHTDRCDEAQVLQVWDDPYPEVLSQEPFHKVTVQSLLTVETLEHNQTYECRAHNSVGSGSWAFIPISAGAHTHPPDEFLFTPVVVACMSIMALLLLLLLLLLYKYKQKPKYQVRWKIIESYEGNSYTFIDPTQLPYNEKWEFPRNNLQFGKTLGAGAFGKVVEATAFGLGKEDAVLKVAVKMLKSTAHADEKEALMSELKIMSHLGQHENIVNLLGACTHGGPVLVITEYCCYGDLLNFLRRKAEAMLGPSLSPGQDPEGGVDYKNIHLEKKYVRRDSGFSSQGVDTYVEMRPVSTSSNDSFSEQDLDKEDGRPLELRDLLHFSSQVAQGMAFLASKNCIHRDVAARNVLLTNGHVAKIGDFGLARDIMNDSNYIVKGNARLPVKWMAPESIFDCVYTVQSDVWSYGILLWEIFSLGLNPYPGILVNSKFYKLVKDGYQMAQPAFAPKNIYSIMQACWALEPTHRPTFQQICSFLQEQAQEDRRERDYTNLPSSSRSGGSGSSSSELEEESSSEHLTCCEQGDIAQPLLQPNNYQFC

[19] = target: Macrophage colony-stimulating factor 1 receptor (Homo sapiens) (UniProt P07333); conditions: at 1 µM
[20] = target: Tyrosine-protein kinase Fyn (Homo sapiens) (UniProt P06241); conditions: at 0.1 µM
Tyrosine-protein kinase Fyn (Homo sapiens), sequence (P06241 2-537 limits assumed): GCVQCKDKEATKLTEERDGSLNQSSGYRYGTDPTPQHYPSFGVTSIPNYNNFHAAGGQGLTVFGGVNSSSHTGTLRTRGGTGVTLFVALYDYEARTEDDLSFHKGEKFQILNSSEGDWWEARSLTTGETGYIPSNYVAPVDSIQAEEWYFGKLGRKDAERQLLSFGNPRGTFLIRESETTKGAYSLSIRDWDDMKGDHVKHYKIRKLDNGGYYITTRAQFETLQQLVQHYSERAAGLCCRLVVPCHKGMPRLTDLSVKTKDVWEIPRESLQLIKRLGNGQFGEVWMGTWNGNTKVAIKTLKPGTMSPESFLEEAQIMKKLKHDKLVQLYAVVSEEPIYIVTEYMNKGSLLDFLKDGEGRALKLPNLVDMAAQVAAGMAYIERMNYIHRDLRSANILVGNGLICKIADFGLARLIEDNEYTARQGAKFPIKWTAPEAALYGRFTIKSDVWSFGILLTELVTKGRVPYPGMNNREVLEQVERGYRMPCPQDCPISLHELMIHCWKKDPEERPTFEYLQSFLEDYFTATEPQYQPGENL

Compound	inhibition [1] [%]	inhibition [2] [%]	inhibition [3] [%]	inhibition [4] [%]	inhibition [5] [%]	inhibition [6] [%]	inhibition [7] [%]	inhibition [8] [%]	inhibition [9] [%]	inhibition [10] [%]	inhibition [11] [%]	inhibition [12] [%]	inhibition [13] [%]	inhibition [14] [%]	inhibition [15] [%]	inhibition [16] [%]	inhibition [17] [%]	inhibition [18] [%]	inhibition [19] [%]	inhibition [20] [%]
CCn1c(-c2nonc2N)nc2ccccc21	1.58	2.18	2.6	3.43	4.15	5.78	0.38	2.9	4.22	0.97	0.94	6.53	2.85	3.51	-3.67	5.92	5.29	0.61	2.71	0.86
CC1=C(C(=O)Nc2cc(Cl)c3[nH]ncc3c2)C(c2ccc(C(F)(F)F)cc2)CC(=O)N1 (stereo not given)	5.11	2.99	3.61	4.1	4.83	2.7	2.6	4.35	3.32	5.83	8.4	4.17	4.12	5.88	1.66	-0.3	-1.34	5.21	1.8	0.13
CCN(CC)S(=O)(=O)c1ccc(OC)c(Nc2ncc(-c3ccccc3)o2)c1	1.73	-0.43	1.95	0.46	-0.71	1.9	1.12	-0.6	-0.03	2.38	1.83	0.06	0.24	2.04	69.9	30.9	85.5	42.4	84.8	6.94
